Source: PubChem BioAssay
Only some compounds are listed: those with a hit (about 9% of all), similar ones and a draw of the others.
HPGD inh: HPGD (human) dehydrogenase inhibition. AID 894. Potency, µM, inactives show at the top dose activity change, negative = inhibition, actives largely listed as inhibitors. 150,000 tested, 4.3% active. purified HPGD, NADH fluorescence kinetic, PGE2 substrate. P15428; active = well fitted inhibition curve with a large enough effect, not every such curve was filed as active; inconclusive = small, poorly fitted or top-dose-only effect, or another doubt; inactive = no such curve, though single readings can be large or run the other way
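NADH formation kinetics: reaction with 30 uM PGE2 and 1 mM NAD+ (final), 20 nM enzyme, Tris-HCl pH 8 with Tween 20, after 15 min compound preincubation at room temperature. Fluorescence change, last versus first of five reads.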
IMPase Li inh: cell-permeable IMPase inhibitors with lithium potentiation; CHO-M1 cells, IP1 TR-FRET (IP-One), carbachol + lithium; Potency, µM (top dose mostly 59.4 µM), for the others: at the top dose activity, negative = IMPase inhibition, actives largely listed as inhibitors; 210,000 tested, 0.35% active; AID 1457;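 also: IP1 builds up when IMPase is blocked and the TR-FRET signal falls; plate controls were basal vehicle for no effect and high inhibitor control for full effect; nearly all actives have a fitted effect of over 50% in size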
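Steps: plate 2000 CHO-M1 cells per well and culture 16–30 h; add compound and lithium; incubate 30 min, 37C; add d2-IP1 tracer and Eu cryptate anti-IP1 antibody in lysis buffer; read after 10 min at room temperature.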
ALDH1A1 block: inhibitors of human aldehyde dehydrogenase 1A1 | Potency, µM (doses to about 75.3 µM), inactives show at the top dose activity, negative = inhibition, actives largely listed as inhibitors | P00352 | AID 1030 | 220,000 tested, 7.3% active | Purified ALDH1A1, NADH fluorescence, propionaldehyde substrate; active = well fitted inhibition curve with a large enough effect, not every such curve was filed as active; inconclusive = small, poorly fitted or top-dose-only effect, or another doubt; inactive = no such curve, though single readings can be large or run the other way;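 also: plate controls were no enzyme wells and a reference inhibitor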
Target sequence (P00352 whole entry, looked up): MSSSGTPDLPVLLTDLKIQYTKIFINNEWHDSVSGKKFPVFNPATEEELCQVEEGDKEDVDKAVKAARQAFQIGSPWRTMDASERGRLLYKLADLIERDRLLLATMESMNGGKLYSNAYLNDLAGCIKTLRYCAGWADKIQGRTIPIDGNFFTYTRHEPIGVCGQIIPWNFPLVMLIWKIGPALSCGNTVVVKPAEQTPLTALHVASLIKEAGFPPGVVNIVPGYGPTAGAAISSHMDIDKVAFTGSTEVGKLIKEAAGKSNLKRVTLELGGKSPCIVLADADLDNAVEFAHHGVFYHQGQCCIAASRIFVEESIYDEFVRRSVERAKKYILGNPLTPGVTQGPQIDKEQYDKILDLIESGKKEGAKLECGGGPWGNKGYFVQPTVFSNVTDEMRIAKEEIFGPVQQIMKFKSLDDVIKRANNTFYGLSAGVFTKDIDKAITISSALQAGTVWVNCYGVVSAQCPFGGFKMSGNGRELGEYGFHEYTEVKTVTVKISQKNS
LMNA splice mod: changes lamin A minigene splicing in HeLa cells | AID 1487 | HeLa LMNA splicing GFP/RFP minigene ratio, 48 h | Potency, µM (doses to about 46.1 µM), inactives show top-dose ratio change, negative = inhibition, actives largely listed as inhibitors | 200,000 tested, 0.01% active; active = well fitted inhibition curve with a large enough effect in the signal ratio, with a control signal flat, not every such curve was filed as active; inconclusive = small, poorly fitted or top-dose-only effect, or effect the other way, or a change in a side signal; the % refers to the signal ratio
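S3 HeLa stable clones carrying a lamin A-EGFP splicing minigene plus DsRed2 were seeded at 600 cells/well in Opti-MEM with 2% FBS, pin-dosed and incubated 48 h at 37°C. Acumen cytometry (488 nm) gave the GFP/RFP total-intensity ratio.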
Luc counter: Kinase-Glo luciferase inhibition (counter-screen); Q27757; Potency, µM (doses to about 38.3 µM), for inactives: top-dose activity change, negative = inhibition, hits mostly inhibitors; 200,000 tested, 0.28% active; Kinase-Glo luciferase, ATP luminescence, 8 min; also: nearly all actives have a fitted effect of over 60% in size
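Compounds were added to a substrate mix at pH 7.2 (50 mM imidazole, 10 uM ATP, within the enzyme's linear range), followed by Kinase-Glo detection reagent; luminescence was measured after 8 minutes at ambient temperature.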
* = called active by the depositor; [ ] = remark or other dose. Unless noted, calls follow the shape of the dose curve; as a rule, active = well fitted curve in the direction sought with a large enough effect; inconclusive = small, poorly fitted or top-dose-only effect, or another doubt; inactive = no such curve, though single readings can be large; an effect the other way counts as inactive or inconclusive. Unless noted, % is scaled to controls: 0 for no effect and ±100 for the full control effect; potency is read from the fitted curve at half-maximal effect.

[O-]/C(=C(\C(=S)Nc1cccc2ccccc12)[n+]1ccccc1)c1ccc2c(c1)OCCO2 was read as HPGD inh inconclusive, IMPase Li inh -6%[38.3 µM], ALDH1A1 block 10µM*, LMNA splice mod 21% and Luc counter 2%.
CCOC(=O)N1CCN(Cc2nc3c(c(=O)n(C)c(=O)n3C)n2Cc2ccc(F)cc2)CC1 was read as HPGD inh -15%, IMPase Li inh -4%, ALDH1A1 block -5%, LMNA splice mod -11% and Luc counter 10%.
CC[C@H]1C(c2cccc(Cl)c2)=NN(c2ccccc2)[C@@H]1CO was read as HPGD inh inconclusive, IMPase Li inh 22µM*, ALDH1A1 block inconclusive and Luc counter -2%[39.9 µM].
CC(C)(C)Cc1nnc(NC(=O)Cc2ccc([N+](=O)[O-])cc2)s1 was read as HPGD inh 14µM*, IMPase Li inh -1%, ALDH1A1 block 11µM*, LMNA splice mod 3% and Luc counter -1%.
Screening CCc1nn2c(=O)cc(COC(=O)c3cccc(NC(=O)COc4ccccc4)c3)nc2s1 returned LMNA splice mod 12%[46 µM].
`CC(C)(C)NCc1ccc(OCc2cccs2)cc1` gave IMPase Li inh 8%, ALDH1A1 block 1%, LMNA splice mod 10%[46 µM] and Luc counter -4%.
For C=C(C)CSc1nc2ccccc2[nH]1 the results were HPGD inh inconclusive, IMPase Li inh -7%, ALDH1A1 block 3%, LMNA splice mod 4% and Luc counter -14%.
N#Cc1ccsc1NC(=O)CSc1ncn[nH]1 was read as HPGD inh -17%, IMPase Li inh 13%[38.3 µM], ALDH1A1 block -8%, LMNA splice mod 3% and Luc counter 1%.
`CC(Sc1nnc(NC2CCCCC2)s1)C(=O)Nc1ccc2c(c1)C(=O)c1ccccc1C2=O` (centres undefined) gave HPGD inh inconclusive, IMPase Li inh 17%, ALDH1A1 block 25µM*, LMNA splice mod 7% and Luc counter 0%.
`Cc1cc2nc(-c3ccco3)cc(C(F)(F)F)n2n1` gave HPGD inh -28%, IMPase Li inh 27%[38.3 µM], ALDH1A1 block 14µM*, LMNA splice mod 2% and Luc counter 2%.
Screening CC(=O)c1cccc(NC(=O)C2CCCCC2)c1 returned HPGD inh -12%, IMPase Li inh 21%[38.3 µM], ALDH1A1 block 8.9µM*, LMNA splice mod 7% and Luc counter -1%.
`CC(C)(C)NC(=O)CN(Cc1cccs1)C(=O)CN1C(=O)C(=O)c2ccccc21` gave IMPase Li inh 14%, ALDH1A1 block 0.028µM* and Luc counter 4%.
For CC[C@H](C)C(=O)O[C@H]1C[C@H](O)C=C2C=C[C@H](C)[C@H](CC[C@@H](O)C[C@@H](O)CC(=O)O)[C@H]21 the results were HPGD inh -4%, IMPase Li inh -5%, ALDH1A1 block 7% and Luc counter 0%.
`Nc1cccn2c(-c3ccc(Cl)cc3)cnc12` gave IMPase Li inh 3%, ALDH1A1 block 28µM*, LMNA splice mod -5%[9.22 µM] and Luc counter -8%.
Cc1ccc(C(C[N+](=O)[O-])n2nc(C)cc2C)cc1 (centres undefined) was read as HPGD inh 16µM*, IMPase Li inh 26%[38.3 µM], ALDH1A1 block inconclusive, LMNA splice mod 6% and Luc counter -7%.
For CCN(CC)S(=O)(=O)c1ccc2c(c1)nc(CCC(=O)OCC(=O)Nc1c(F)cccc1F)n2C the results were HPGD inh -10%, IMPase Li inh -3%, ALDH1A1 block 10µM*, LMNA splice mod -1% and Luc counter -2%.
For O=C(NP(=O)(N1CCCC1)N1CCCC1)C1=C(N2CCOCC2)/C(=C/c2cccc([N+](=O)[O-])c2)CC1 the results were IMPase Li inh 3%, ALDH1A1 block 10µM*, LMNA splice mod -20%[46 µM] and Luc counter 1%.
